# ChEMBL document CHEMBL4513216, “Probing the Open Global Health Chemical Diversity Library for Multistage-Active Starting Points for Next-Generation Antimalarials” (ACS Infect Dis, 2020)
# Hit rate of the full screen: of about 69,000 compounds, about 8,600 (12%) showed an effect of 50% or more. The list comes from a sample in which strong results are over-represented; it also holds similar structures and randomly drawn compounds.
# Tested on: Plasmodium berghei
# Assay: Screen against P. berghei liver stage (PbLuc), transformed with Luciferase, at 10uM
# Type: functional, HepG2
# Conditions: tested at 10 uM
row,Compound,INHIBITION
1,CCc1nc(CCNC(=O)C2CCOC2)sc1C (configuration not stated),56.8%
2,CCn1ccc2ccnc(CC3CN(C(=O)Cn4ccnc4C)C3)c21,6.26%
3,CC(C)c1nnc(NC(=O)N2CCCC2c2ccncc2)s1 (configuration not stated),-32.3%
4,Cc1ccccc1CN(C)C(=O)Cn1nc(-c2ccc(F)cc2)oc1=O,56.5%
5,COCC1CN(c2ccc(Cl)cc2C#N)CCO1 (configuration not stated),53.4%
6,COc1ccc(Cl)cc1-n1c(COC(C)C)n[nH]c1=O,26.4%
7,CC(Oc1ccc2c(c1)OCO2)C(=O)N1CCC(N2CCCC2)CC1 (configuration not stated),-5.22%
8,c1nc2c(c(NC3COC4(CCCC4)C3)n1)CCNCC2 (configuration not stated),37.7%
9,Cc1ccc(C(=O)NS(=O)(=O)c2cc(F)ccc2F)c(=O)[nH]1,-1.14%
10,O=S(=O)(C1CC1)N1Cc2nccn2CC(Cn2cncn2)C1 (configuration not stated),68.3%
11,O=C(NCCN1C(=O)c2ccccc2C1=O)c1scnc1Cl,19.4%
12,COc1ccccc1C(=O)C1CCCN(c2cc(C#N)ccn2)C1 (configuration not stated),18.5%
13,CCN1CCN(S(=O)(=O)c2ncn(C)c2Cl)CC1,-10.4%
14,CC(C)CN(CC(=O)O)C(=O)c1ccc(F)cc1,17.7%
15,Cc1occc1C(=O)N1CCC2(CCN(Cc3nccs3)C2)CC1,1.81%
16,CC(=O)N1CCC(NC(=O)Cc2csc(C(C)(C)C)n2)CC1,5.91%
17,Cc1nnc(CN2C[C@@H]3CC[C@H]2CN(C2Cc4ccccc4C2)C3)o1,66.1%
18,O=C(C1CC1)N(CCc1ccccc1)C1CCOC1 (configuration not stated),-28.6%
19,c1ccc(CCc2noc(CN3CCC(N4CCSCC4)CC3)n2)cc1,7.97%
20,O=C(NCc1ccon1)N1CCC(n2ccc(C(F)(F)F)n2)CC1,1.2%
21,Cn1cc(NC(=O)c2cc3c(s2)CCCC3)cn1,-179%
22,CCN1CCN(S(=O)(=O)c2cc(C)c(Cl)cc2C)CC1,49.7%

row,Compound,INHIBITION
1,O=C(c1sccc1C1CC1)N1CCCN(Cc2cscn2)CC1,-4.16%
2,CC(=O)NCCNc1nccc(CCC(F)(F)F)n1,-41.8%
3,CCN1CCc2c(CNC(=O)c3nccn3C)cncc2C1,35.8%
4,Cn1c(=O)n(C)c2cc(NS(=O)(=O)Cc3cccc(F)c3)ccc21,18.6%
5,Cc1cc(C)n(Cc2cccc(C(=O)N3CCOCC3(C)C)c2)n1,-4.23%
6,NC(=O)CN1CCCC(C(=O)N2CCC(O)(Cc3ccccc3)CC2)C1 (configuration not stated),8.07%
7,Fc1ccccc1Cc1noc(CN2CC[C@@H]3CCCC[C@H]3C2)n1,38.4%
8,O=C(CC1CCCO1)NS(=O)(=O)Cc1cc(-c2ccccc2)no1 (configuration not stated),25%
9,CCOc1ccc(Br)cc1C1CCCN1 (configuration not stated),16.8%
10,CC[C@H](C)[C@H](NC(=O)c1cccc(-n2cnnn2)c1)C(=O)OC,30.5%
11,c1ccc(OCCCNCCn2cccn2)cc1,38.7%
12,CCn1cc2c(n1)CN(S(=O)(=O)c1cn(C)cn1)CC2COC (configuration not stated),-18.5%
13,CCOCc1nc2c(c(NC(COC)c3ccccn3)n1)CCNCC2 (configuration not stated),8.31%
14,O=C(NCC1CC1)C1=NOC2(CCN(Cc3ccc(Cl)c(F)c3)C2)C1 (configuration not stated),38.5%
15,COCCOc1ccccc1C(=O)NCCN(C)C(C)C,4.52%
16,CCc1noc(C(C)N2CCN(S(=O)(=O)N3CCCC3)CC2)n1 (configuration not stated),-11.4%
17,CC(C(=O)NCCOc1ccc(F)cc1)n1cncn1 (configuration not stated),-44.3%
18,O=C(c1ncc[nH]1)N1CCC(n2cc(-c3ccccn3)nn2)CC1,6.88%
19,CC(Cn1cccn1)NC(=O)Nc1nncs1 (configuration not stated),-39.7%
20,COCCn1cc(C(=O)Nc2nc3c(s2)CCC3)c2ccccc21,45.5%
21,COC(=O)c1sccc1S(=O)(=O)N1CCC(Oc2cnccn2)CC1,53.7%
22,NCC1[C@H]2CN(Cc3cccc(Cl)c3)C[C@@H]12 (some centres not stated),13.7%

row,Compound,INHIBITION
1,Cn1c(C(=O)NC2CC2)nc2c1CCN(c1ncccn1)C2,21.6%
2,COCCn1c(CN2CCCCO2)cnc1S(=O)(=O)CC1CCCCC1,-2.13%
3,Cc1cc(O)nc(C2CCN(C(=O)CO)CC2)n1,30.55%
4,O=C(CN1CCCC(O)C1)NC(=O)NCc1cccs1 (configuration not stated),43.4%
5,COCCN1CCCC12CCN(Cc1cncn1C)CC2,49.1%
6,CC(C)C(=O)N1CCCC2(CC(C(=O)NCc3cccnc3)=NO2)C1 (configuration not stated),8.67%
7,NC(=O)NC(=O)CNc1cccc(C(=O)c2ccccc2)c1,0.0459%
8,CCNc1cc2c(nn1)CCN(C(=O)c1cc3cccc(C)c3o1)C2,70.8%
9,O=C(C1CC=CC1)N1CCC2(CCN(Cc3ccccn3)C2=O)C1 (configuration not stated),17.5%
10,COCCN1CCC2(C1)c1ccccc1S(=O)(=O)N2C (configuration not stated),40.5%
11,CSCC(=O)N1CCCC(CCC(=O)N(C)CCc2ccccn2)C1 (configuration not stated),29.2%
12,O=C(c1ccc(Cl)cc1)N1CCc2nc(C(=O)N3CCCC3)sc2CC1,-29.3%
13,CN1CCc2c(C#N)c(NCCN3CCOCC3)n3cnnc3c2C1,35%
14,CC(C)(C)c1nc(CC(=O)Nc2cnccc2O)cs1,52.5%
15,O=C(c1ccccc1)N1CCN(C2CCc3ccc(F)cc32)CC1 (configuration not stated),49.4%
16,Cc1nn(C)c(N2CCOCC2)c1CNC1CCN(C2CC2)CC1,-21.7%
17,Cc1cc(O)nc(C2CN(CCO)CCO2)n1 (configuration not stated),50.8%
18,CN(C)C(=O)N1C[C@@H]2CC[C@H]1CN(C1Cc3ccccc3C1)C2,-57.9%
19,Cc1nc(CN2CCOC(Cn3cccn3)C2)no1 (configuration not stated),4.71%
20,CN(C)S(=O)(=O)NCC1(c2ccccc2Br)CC1,46.6%
21,Cc1ccc(-c2nnc(CNCCn3cc(C)cn3)o2)cc1,14.4%
22,CN(Cc1nc(C2CC2)no1)C1CCCN(c2cccnn2)C1 (configuration not stated),53.5%

row,Compound,INHIBITION
1,CCc1[nH]c2c(CNc3cncc(C(=O)OC)n3)cc(C)cc2c1C,45%
2,Cn1cccc1C(=O)N1C[C@@H](OCc2ccncc2)[C@@H]2OCCC[C@@H]21,42.5%
3,CNC(=O)C1=NOC2(CCN(Cc3nccs3)C2)C1 (configuration not stated),54.4%
4,CC(NC(=O)c1ccc(Cl)cc1)c1nnc(SCC(N)=O)n1C (configuration not stated),12.315%
5,Cc1nc(C)n(CC2CN(Cc3ccncc3)Cc3nccn3C2)n1 (configuration not stated),-15.6%
6,CC(C)CN(CC(O)c1ccc(F)cc1)C(=O)c1cnsn1 (configuration not stated),-24.9%
7,N#CC1(c2ccccc2)CCN(C(=O)C2CCCN(C(N)=O)C2)CC1 (configuration not stated),30.5%
8,CN(C)c1ncc(CNC2CC(=O)N(CCc3cccc(Cl)c3)C2)s1 (configuration not stated),53.9%
9,CCSc1ccc(NC(=O)N2CCCC2c2ccncc2)cn1 (configuration not stated),35.2%
10,NC(=O)CN1CCCC(C(=O)N2CCC(O)(c3ccccc3)CC2)C1 (configuration not stated),58.3%
11,CN1CC[C@H]2CN(C(=O)c3csc(Cc4ccccc4)n3)C[C@H]21,22.9%
12,Cc1ncc2c(c1C(=O)O)CCN(c1ncc(F)cn1)C2,7.24%
13,CCn1c(C2CCCNC2)nn(CCn2cncn2)c1=O (configuration not stated),-7.13%
14,COC(=O)c1sccc1S(=O)(=O)N1CCc2c(ncnc2N(C)C)C1,58.1%
15,CCOc1cccc(CNC2CCCN(Cc3noc(C)n3)C2)c1 (configuration not stated),47%
16,Cn1cnc(S(=O)(=O)N2CCN(CC3CC3)c3ncccc3C2)c1,-22.1%
17,CN(C)C(CNC(=O)CCNC(=O)OCC(F)(F)F)c1ccsc1 (configuration not stated),61.9%
18,CN(C)C(CNC(=O)OCC(F)(F)F)c1ccsc1 (configuration not stated),44.3%
19,CNC(=O)N1CCc2nc(C(=O)Nc3cccnc3)sc2CC1,42.6%
20,Cc1cnc(Nc2cccc(C3CCCN3Cc3cn(C)nc3C)n2)s1 (configuration not stated),64.5%
21,Cc1cnn(CCNCc2ccc(OCc3noc(C)n3)cc2)c1,66.3%
22,O=C(CSc1ccncc1)N1C[C@@H]2CC[C@H]1CN(Cc1cccnc1)C2,9.54%

row,Compound,INHIBITION
1,COC(=O)CC1CSCCN1C(=O)CCc1c(C)nn(C)c1C (configuration not stated),19.8%
2,CN1CCc2c(C#N)c(NCc3cccnc3)n3cnnc3c2C1,53.2%
3,O=C(NCC1CC1)C1=NOC2(CCN(S(=O)(=O)Cc3ccccc3)C2)C1 (configuration not stated),22.5%
4,CN(C)c1ncc2c(n1)C1(CCN(Cc3ccccc3F)C1)COC2 (configuration not stated),23.6%
5,CS(=O)(=O)N1CCN(C(=O)c2cnn3c2OCCC3)CC1,31.6%
6,O=C(c1cc(F)ccc1O)N1CCN(C2CCOCC2)CC1,3.84%
7,COCCN1CCN(CCS(C)(=O)=O)CC1C (configuration not stated),-73.1%
8,COc1ccc(Cc2nnc(NC(=O)C3CC34CCC4)s2)cc1OC (configuration not stated),17.75%
9,Cc1occc1CNC(=O)Nc1ccc2nc(N3CCOCC3)oc2c1,25.8%
10,Cc1ccc(Oc2ncccc2CNC(=O)C2COC(=O)N2)c(F)c1F (configuration not stated),12.9%
11,Fc1ccc(CN2CCC(F)(F)C3(CCN(c4cnccn4)C3)C2)cc1 (configuration not stated),1.61%
12,Cc1nccc(C2CCCCN2Cc2ccccc2)n1 (configuration not stated),20.8%
13,COc1ccccc1C1(CNCc2ccc([S+](C)[O-])cc2)CC1 (configuration not stated),1.41%
14,CC(C)n1cnnc1C1CCCN(S(=O)(=O)CC2CCCC2)C1 (configuration not stated),76.5%
15,CN(C)c1ncnc2c1CCN(S(=O)(=O)c1cccc(Cl)c1Cl)C2,42.7%
16,Cc1cccc(N2CCC(N3CCCC4(CNC(=O)O4)C3)CC2)c1C (configuration not stated),63.4%
17,N#Cc1ccc(Cl)cc1N1CCC(OC2CCOCC2)CC1,35.2%
18,O=C(NCc1cccc(Cl)c1)C1=NOC2(CCNC2)C1 (configuration not stated),21.5%
19,COC(=O)C1Cc2nc[nH]c2CN1Cc1ccc(Sc2ncccn2)o1 (configuration not stated),35.7%
